Screening results: PubChem, several laboratories
An excerpt weighted towards active compounds, which were near 4.6% of everything screened.
ADAM10 inh = inhibits human ADAM10 | hit rate 0.62% among 370,000 | AID 720582 | recombinant ADAM10, EDANS/DABCYL FRET peptide cleavage, 3 h | inhibition, % at 7 µM | O14672;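 active means inhibition above a per-campaign cutoff equal to the mean of compounds falling between control-based bounds plus 3 SD, cut at about 20% in these data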
Target sequence (O14672 214-748 limits assumed): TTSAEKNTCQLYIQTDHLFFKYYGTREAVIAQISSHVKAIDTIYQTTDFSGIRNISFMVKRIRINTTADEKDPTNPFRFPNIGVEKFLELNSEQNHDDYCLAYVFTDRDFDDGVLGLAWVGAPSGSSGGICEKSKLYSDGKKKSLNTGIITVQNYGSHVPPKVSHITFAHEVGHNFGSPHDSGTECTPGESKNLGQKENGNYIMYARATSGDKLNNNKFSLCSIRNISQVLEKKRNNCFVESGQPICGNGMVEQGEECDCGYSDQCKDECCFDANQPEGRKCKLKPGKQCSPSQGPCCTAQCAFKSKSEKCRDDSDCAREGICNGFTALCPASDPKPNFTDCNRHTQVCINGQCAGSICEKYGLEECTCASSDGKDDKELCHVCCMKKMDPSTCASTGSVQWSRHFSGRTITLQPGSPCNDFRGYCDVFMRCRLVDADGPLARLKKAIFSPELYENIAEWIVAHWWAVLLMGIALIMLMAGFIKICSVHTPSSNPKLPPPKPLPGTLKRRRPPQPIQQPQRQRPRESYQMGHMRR
FAS-TE inh = blocks the thioesterase domain of human fatty acid synthase; P49327; hit rate 0.67% among 360,000; recombinant FAS-TE, OMFH fluorogenic substrate, fluorescence endpoint; inhibition, % at 15 µM;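 active means compounds whose normalised, plate-corrected inhibition of enzyme fluorescence in the single-dose primary screen is 50% or more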
ADAM17 inh = inhibits human ADAM17. recombinant ADAM17, EDANS/DABCYL FRET peptide cleavage. hit rate 0.83% among 370,000. inhibition, % at 6.95 µM. AID 720648;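 active means inhibition above the mean of compounds lying between control limits plus 3 SD, set per campaign, cut at about 8.5% in these data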
GRIN3A LBD mod = modulators (binders) of human NR3A ligand-binding domain; NR3A LBD differential scanning fluorimetry, Tm shift; 0% = protein alone, 100% = glycine-bound protein; Tm shift relative to glycine control, % at 25 µM; hit rate 2.5% among 340,000;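 active means melting temperature shift of at least 10% of the positive control shift, at one fixed dose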
KLK7 zymogen act = activators of human kallikrein-7 zymogen; P49862; purified proKLK7, EDANS-DABCYL substrate fluorescence; 100% is mature enzyme control, 0% vehicle; activation, % at 7 µM; hit rate 0.9% among 370,000; AID 652039;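 active means activation above the mean of all tested compounds plus 3 SD, computed per campaign excluding outliers beyond control limits, cut at about 13% in these data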
Numbers stand for hits.

For COc1cc(C=C2Cc3ccccc3C2=O)cc(OC)c1OC the results were ADAM10 inh inactive, FAS-TE inh inactive, ADAM17 inh inactive and KLK7 zymogen act inactive.
For Cc1ccc2oc(-c3ccc(NC(=O)c4ccc5c(c4)OCO5)cc3)nc2c1 the results were ADAM10 inh inactive, FAS-TE inh inactive, ADAM17 inh inactive, GRIN3A LBD mod 22 and KLK7 zymogen act inactive.
Cc1ccc(NC(=O)Nc2ccc(F)c(Cl)c2)cc1 was read as ADAM10 inh inactive, FAS-TE inh inactive, ADAM17 inh inactive, GRIN3A LBD mod 32 and KLK7 zymogen act inactive.
For CCC(CC)NC(=O)O[C@H]1CC[C@@]23CCCN2C(=O)CCC[C@H]3C1 the results were ADAM10 inh inactive and ADAM17 inh inactive.
COc1ccc(/C=C2\SC(=S)N(CCC(=O)Nc3cccc(O)c3)C2=O)cc1 was read as ADAM10 inh inactive, FAS-TE inh inactive, ADAM17 inh inactive, GRIN3A LBD mod 35.0 and KLK7 zymogen act inactive.
CN1C2=NC(c3ccccc3)CC(=O)N2/C(=C\c2ccccc2)C1c1ccccc1C(F)(F)F (stereo unspecified) was read as ADAM10 inh inactive and ADAM17 inh inactive.
For Cc1cc(NC(=O)c2ccc(NS(=O)(=O)c3ccc(F)cc3)cc2)no1 the results were ADAM10 inh inactive, ADAM17 inh inactive and KLK7 zymogen act inactive.
`Cc1ccc(C(=O)Nc2ccc(C(=O)N/N=C/c3cccnc3)cc2)cc1` gave ADAM10 inh inactive, FAS-TE inh inactive, ADAM17 inh inactive, GRIN3A LBD mod 11 and KLK7 zymogen act inactive.
For Oc1ccc(Cl)cc1C1=NNC(c2ccc(Cl)cc2)C1 (stereo unspecified) the results were ADAM10 inh inactive, FAS-TE inh inactive, ADAM17 inh inactive, GRIN3A LBD mod 11.5 and KLK7 zymogen act inactive.
Screening C[C@H](O)[C@@H]1CN2CCc3c([nH]c4c(-c5ccc6c(c5)OCO6)cccc34)[C@@H]2C[C@@H]1N(C)C(=O)Nc1ccccc1 returned ADAM10 inh inactive, ADAM17 inh inactive and KLK7 zymogen act inactive.
For CCCCNS(=O)(=O)CC1NCc2cc(OC)ccc21 (stereo unspecified) the results were ADAM10 inh inactive, ADAM17 inh inactive and KLK7 zymogen act inactive.
For CCOc1ccc(-c2c(C(=O)N/N=C/c3cccc(Br)c3)nnn2-c2nonc2N)cc1 the results were ADAM10 inh inactive, FAS-TE inh inactive, ADAM17 inh inactive, GRIN3A LBD mod 16.6 and KLK7 zymogen act inactive.
`CCN(CC)S(=O)(=O)c1cc([N+](=O)[O-])ccc1NNC(=O)Nc1ccc(Cl)c(Cl)c1` gave ADAM10 inh inactive, FAS-TE inh inactive, ADAM17 inh inactive, GRIN3A LBD mod 18 and KLK7 zymogen act inactive.
Screening CCn1c(O)c(/C=C2\C=Nc3ccccc32)sc1=Nc1ccccc1 returned ADAM10 inh inactive, FAS-TE inh inactive, ADAM17 inh inactive, GRIN3A LBD mod 12 and KLK7 zymogen act inactive.
For C=CCN1C(=O)[C@@H](CC(=O)NCCc2ccccc2OC)[C@]2(C(=O)OC)CCCCC=C12 the results were ADAM10 inh inactive, ADAM17 inh inactive and KLK7 zymogen act inactive.
Screening Cc1cccc(-c2cccc3c4c([nH]c23)[C@@H]2C[C@H](N(C)C(=O)c3cccc(Cl)c3)[C@H]([C@H](C)O)CN2CC4)c1 returned ADAM10 inh inactive, ADAM17 inh inactive and KLK7 zymogen act inactive.
`Cc1ccc2nc(N/N=C/c3ccccc3F)nc(-c3ccccc3)c2c1` gave ADAM10 inh inactive, FAS-TE inh inactive, ADAM17 inh inactive, GRIN3A LBD mod 13 and KLK7 zymogen act inactive.
CC(C)(C=O)C1=CC(=O)c2ccccc2C1=O was read as ADAM10 inh inactive, FAS-TE inh inactive, ADAM17 inh inactive, GRIN3A LBD mod 11 and KLK7 zymogen act inactive.
For C[C@H]1[C@@H](C(=O)N2CCCC2)CC(=O)/C(=N/OCc2ccccc2)C[C@@H]1c1ccccc1 the results were ADAM10 inh inactive, ADAM17 inh inactive and KLK7 zymogen act inactive.
Screening O=C(CSc1nc2ccccc2[nH]1)c1ccccc1F returned ADAM10 inh inactive, FAS-TE inh inactive, ADAM17 inh inactive, GRIN3A LBD mod inactive and KLK7 zymogen act inactive.
`CCN(CC)S(=O)(=O)c1ccc(N/N=C/c2cccnc2)nc1` gave ADAM10 inh inactive, FAS-TE inh inactive, ADAM17 inh inactive, GRIN3A LBD mod inactive and KLK7 zymogen act inactive.
COc1cc(/C=N/NC(=O)c2c(C)nnn2-c2nonc2N)ccc1O was read as ADAM10 inh inactive, FAS-TE inh inactive, ADAM17 inh inactive, GRIN3A LBD mod 14 and KLK7 zymogen act inactive.
COC(=O)C1=C(C(=O)OC)[C@@]2([C@@H](Cc3ccc(C)cc3)Nc3ccccc3)C=C[C@@H]1O2 was read as ADAM10 inh inactive and ADAM17 inh inactive.
CC(=O)N1CCN(c2ccc(N3CCN(C(C)=O)[C@H](C)C3)c(C)c2)[C@H](C)C1 was read as ADAM10 inh inactive, ADAM17 inh inactive and KLK7 zymogen act inactive.
For CC(=O)Nc1cccc(NC(=O)CSc2nnc(NC(=O)c3ccco3)s2)c1 the results were ADAM10 inh inactive, FAS-TE inh inactive, ADAM17 inh inactive, GRIN3A LBD mod 11 and KLK7 zymogen act inactive.
`CCCN1C(=O)/C(=C/c2nc3ccccc3c(=O)[nH]2)c2ccccc21` gave ADAM10 inh inactive, FAS-TE inh inactive, ADAM17 inh inactive, GRIN3A LBD mod 25 and KLK7 zymogen act inactive.
`CCOC(=O)C(=O)Nc1ccc(OCc2ccccc2)cc1` gave ADAM10 inh inactive, FAS-TE inh inactive, ADAM17 inh inactive, GRIN3A LBD mod inactive and KLK7 zymogen act inactive.
`Cc1ccc(-c2csc3nc(SCC(=O)N(C)C)n(Cc4ccccc4)c(=O)c23)cc1` gave ADAM10 inh inactive, FAS-TE inh inactive, ADAM17 inh inactive, GRIN3A LBD mod inactive and KLK7 zymogen act inactive.
`Cc1ccc(/C=N\NC(=O)CN2CCN(S(=O)(=O)c3ccc(Br)cc3)CC2)s1` gave ADAM10 inh inactive, ADAM17 inh inactive and KLK7 zymogen act inactive.
For COc1ccc(C2CC(=O)C(c3ccc(Br)cc3)=CN2Cc2ccccc2)cc1 (stereo unspecified) the results were ADAM10 inh inactive, ADAM17 inh inactive and KLK7 zymogen act inactive.
For CC/C(=N\Nc1ccc([N+](=O)[O-])cc1[N+](=O)[O-])c1ccc(O)cc1 the results were ADAM10 inh inactive, FAS-TE inh inactive, ADAM17 inh inactive, GRIN3A LBD mod 18.4 and KLK7 zymogen act inactive.
`CCOC(=O)NC(=S)Nc1ccc(C(C)(C)C)cc1Br` gave ADAM10 inh inactive, FAS-TE inh inactive, ADAM17 inh inactive, GRIN3A LBD mod 18 and KLK7 zymogen act inactive.
`CCOC(=O)c1sc(NC(=O)c2c(CC)noc2C)nc1C` gave ADAM10 inh inactive, FAS-TE inh inactive, ADAM17 inh inactive, GRIN3A LBD mod 19 and KLK7 zymogen act inactive.
CCOc1cc(C2C3=C(CCCC3=O)Nc3nc(C(=O)OC)nn32)ccc1OC (stereo unspecified) was read as ADAM10 inh inactive, FAS-TE inh inactive, ADAM17 inh inactive, GRIN3A LBD mod inactive and KLK7 zymogen act inactive.
Screening Nc1nonc1-n1nnc(C(=O)N/N=C/c2cccnc2)c1CSc1ccc(Cl)cc1 returned ADAM10 inh inactive, FAS-TE inh inactive, ADAM17 inh inactive, GRIN3A LBD mod 12 and KLK7 zymogen act inactive.
Screening Cc1ccc2nc(NC(=S)NC(=O)c3cccs3)sc2c1 returned ADAM10 inh inactive, FAS-TE inh inactive, ADAM17 inh inactive, GRIN3A LBD mod inactive and KLK7 zymogen act inactive.
